# About 410 targets per protein were measured; listed, in parts, are those with the strongest signals and a random draw of the rest.
# B1: CvGal2 (Crassostrea virginica) (protein)
# chain: MGSSHHHHHHSSGLVPRGSHMRIREAGKRKDTTKVYQIPDGLFPGQQVMLRGRVPWGSKSFSINFSATPRMGEGDILFHLNPRPSEGVCIRNALLNGSWGAEEKWQPYFPFDDGRSFSVKIEVTNDAFRTFVNGRPFVDFLHRTDFRAGKYLTLREGAEYYDVIFQSKPNIPLTTAIHNGMRIGKTIRIRGMCTAQDGFAINFNDNRNNIYFHFNARPAQRTVVRNSYFGSWGNEETAISKEFPFYPFLYFYASFVCMEDKFAVYVNDEHFIDFAHRGNPNNISVLQIKGSVNVLDTECLEPMGEDAMTEVDSGLENGDLFVLNGLMTERGKTFAVNFLNGFTENDDIALHFNPRKSTGEVVLNSRYGGAWQSEEKVALPGVFWSNRPLQVKVETKRNKFKIYVNGVDLAKYKIRGNVEDVHAVQVKGDVFLLETLLLKRLMKPVWERLTGGIRPGTWVTLQGTPKKNWQQFVVNFALDDTLDGDIAFHFNVRRGARQVVRNHRQSGAWGREETVTPFFAFDSEATFEIVFFVKEEKFLIYFNGKLFFEFVHRVPVERITHIYMDGDCNFYEPEVVI
# Tests used:
# Experiment in all cases: glycan array binding signal (z-score within array); higher = stronger binding
# Conditions in all cases: glycan notation: IUPAC condensed, linker removed
# [1] = molecular target: Fuc(a1-2)Gal(b1-3)GalNAc(a1-3)[Fuc(a1-2)]Gal(b1-4)GlcNAc
# How it was run: (§1)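 Negative Z-scores can be read as non-binding. The Z-score is calculated within each array and then averaged across arrays of one protein sequence at different concentrations or buffers and across linkers. Arrays, 3228 in all, were curated from the Consortium for Functional Glycomics database and kept only where the protein sequence was available.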
# [2] = molecular target: Fuc(a1-2)[Gal(a1-3)]Gal(b1-3)GlcNAc(b1-2)Man(a1-3)[Fuc(a1-2)[Gal(a1-3)]Gal(b1-3)GlcNAc(b1-2)Man(a1-6)]Man(b1-4)GlcNAc(b1-4)GlcNAc
# How it was run: as §1
# [3] = molecular target: Fuc(a1-2)[Gal(a1-3)]Gal(b1-4)Glc
# How it was run: as §1
# [4] = molecular target: Fuc(a1-2)[Gal(a1-3)]Gal(b1-4)GlcNAc
# How it was run: as §1
# [5] = molecular target: Fuc(a1-2)[Gal(a1-3)]Gal(b1-4)GlcNAc(b1-2)Man(a1-3)[Fuc(a1-2)[Gal(a1-3)]Gal(b1-4)GlcNAc(b1-2)Man(a1-6)]Man(b1-4)GlcNAc(b1-4)GlcNAc
# How it was run: as §1
# [6] = molecular target: Fuc(a1-2)[GalNAc(a1-3)]Gal(b1-3)GlcNAc(b1-2)Man(a1-3)[Fuc(a1-2)[GalNAc(a1-3)]Gal(b1-3)GlcNAc(b1-2)Man(a1-6)]Man(b1-4)GlcNAc(b1-4)GlcNAc
# How it was run: as §1
# [7] = molecular target: Fuc(a1-2)[GalNAc(a1-3)]Gal(b1-3)GlcNAc(b1-3)GalNAc
# How it was run: as §1
# [8] = molecular target: Fuc(a1-2)[GalNAc(a1-3)]Gal(b1-4)GlcNAc(b1-2)Man(a1-3)[Fuc(a1-2)[GalNAc(a1-3)]Gal(b1-4)GlcNAc(b1-2)Man(a1-6)]Man(b1-4)GlcNAc(b1-4)[Fuc(a1-6)]GlcNAc
# How it was run: as §1
# [9] = molecular target: Fuc(a1-2)[GalNAc(a1-3)]Gal(b1-4)GlcNAc(b1-3)Gal(b1-4)GlcNAc
# How it was run: as §1
# [10] = molecular target: Fuc(a1-2)[GalNAc(a1-3)]Gal(b1-4)GlcNAc(b1-3)Gal(b1-4)GlcNAc(b1-3)Gal(b1-4)GlcNAc
# How it was run: as §1
# [11] = molecular target: Fuc(a1-2)[GalNAc(a1-3)]Gal(b1-4)GlcNAc(b1-3)[Fuc(a1-2)[GalNAc(a1-3)]Gal(b1-4)GlcNAc(b1-6)]GalNAc
# How it was run: as §1
# [12] = molecular target: Fuc(a1-2)[GalNAc(a1-3)]Gal(b1-4)[Fuc(a1-3)]GlcNAc(b1-3)GalNAc
# How it was run: as §1
# [13] = molecular target: Fuc(a1-3)[Gal3S(b1-4)]GlcNAc
# How it was run: as §1
# Gal(b1-3)Gal(b1-4)GlcNAc = molecular target: Gal(b1-3)Gal(b1-4)GlcNAc
# How it was run: as §1
# [14] = molecular target: Gal(b1-3)GalNAc(a1-3)[Fuc(a1-2)]Gal(b1-4)Glc
# How it was run: as §1
# [15] = molecular target: Gal(b1-3)GalNAc(a1-3)[Fuc(a1-2)]Gal(b1-4)GlcNAc
# How it was run: as §1
# [16] = molecular target: Gal(b1-3)GlcNAc(b1-3)Gal(b1-4)GlcNAc(b1-3)Gal(b1-4)GlcNAc(b1-2)[Gal(b1-3)GlcNAc(b1-3)Gal(b1-4)GlcNAc(b1-3)Gal(b1-4)GlcNAc(b1-6)]Man(a1-6)[Gal(b1-3)GlcNAc(b1-3)Gal(b1-4)GlcNAc(b1-3)Gal(b1-4)GlcNAc(b1-2)Man(a1-3)]Man(b1-4)GlcNAc(b1-4)[Fuc(a1-6)]GlcNAc
# How it was run: as §1
# [17] = molecular target: Gal(b1-3)GlcNAc(b1-3)Gal(b1-4)GlcNAc(b1-6)[Gal(b1-3)GlcNAc(b1-3)]Gal(b1-4)Glc
# How it was run: as §1
# [18] = molecular target: Gal(b1-3)[Fuc(a1-4)]GlcNAc(b1-2)Man(a1-3)[Gal(b1-3)[Fuc(a1-4)]GlcNAc(b1-2)Man(a1-6)]Man(b1-4)GlcNAc(b1-4)[Fuc(a1-6)]GlcNAc
# How it was run: as §1
# [19] = molecular target: Gal(b1-4)GlcNAc(b1-2)Man(a1-3)[GlcNAc(b1-2)Man(a1-6)]Man(b1-4)GlcNAc(b1-4)GlcNAc
# How it was run: as §1
# [20] = molecular target: Gal(b1-4)GlcNAc(b1-3)Gal(b1-4)GlcNAc(b1-2)Man(a1-3)[Gal(b1-4)GlcNAc(b1-3)Gal(b1-4)GlcNAc(b1-2)Man(a1-6)]Man(b1-4)GlcNAc(b1-4)[Fuc(a1-6)]GlcNAc
# How it was run: as §1
# [21] = molecular target: Gal(b1-4)GlcNAc(b1-3)Gal(b1-4)GlcNAc(b1-3)Gal(b1-4)GlcNAc(b1-3)Gal(b1-4)GlcNAc(b1-2)Man(a1-3)[Gal(b1-4)GlcNAc(b1-3)Gal(b1-4)GlcNAc(b1-3)Gal(b1-4)GlcNAc(b1-3)Gal(b1-4)GlcNAc(b1-2)Man(a1-6)]Man(b1-4)GlcNAc(b1-4)[Fuc(a1-6)]GlcNAc
# How it was run: as §1
# Gal3S(b1-4)Glc6S = molecular target: Gal3S(b1-4)Glc6S
# How it was run: as §1
# GalNAc4S6S(b1-4)GlcNAc = molecular target: GalNAc4S6S(b1-4)GlcNAc
# How it was run: as §1
# GlcA(b1-3)GlcNAc = molecular target: GlcA(b1-3)GlcNAc
# How it was run: as §1
binder,measurement,setting,value
B1,glycan array binding signal (z-score),[1],4.44
same,glycan array binding signal (z-score),[2],5.23
same,glycan array binding signal (z-score),[3],4.03
same,glycan array binding signal (z-score),[4],2.16
same,glycan array binding signal (z-score),[5],7.14
same,glycan array binding signal (z-score),[6],4.12
same,glycan array binding signal (z-score),[7],0.97
same,glycan array binding signal (z-score),[8],3.72
same,glycan array binding signal (z-score),[9],3.77
same,glycan array binding signal (z-score),[10],4.33
same,glycan array binding signal (z-score),[11],6.77
same,glycan array binding signal (z-score),[12],-0.333
same,glycan array binding signal (z-score),[13],-0.329
same,glycan array binding signal (z-score),Gal(b1-3)Gal(b1-4)GlcNAc,0.538
same,glycan array binding signal (z-score),[14],3.35
same,glycan array binding signal (z-score),[15],4.05
same,glycan array binding signal (z-score),[16],2.77
same,glycan array binding signal (z-score),[17],4.4
same,glycan array binding signal (z-score),[18],-0.33
same,glycan array binding signal (z-score),[19],-0.329
same,glycan array binding signal (z-score),[20],-0.175
same,glycan array binding signal (z-score),[21],-0.126
same,glycan array binding signal (z-score),Gal3S(b1-4)Glc6S,0.689
same,glycan array binding signal (z-score),GalNAc4S6S(b1-4)GlcNAc,-0.33
same,glycan array binding signal (z-score),GlcA(b1-3)GlcNAc,-0.318
